In the library only some 10% were active in any assay of this set; here they are far more common.
G9a inh = G9a (human) methyltransferase inhibition; Q96KQ7; G9a H3K9 monomethylation, AlphaScreen, 2 h; Potency, µM (series often up to 102 µM), without a hit: at the top dose activity, negative = inhibition, most hits filed as inhibitors; hit rate 8.8% among 350,000; AID 504332; further: potency means the concentration at half of the fitted maximal effect; on the % scale 0 is the no-effect control and ±100 the full control effect; nearly all actives have a fitted effect of over 75% in size
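Compounds were preincubated with 20 nM G9a for 15 min, after which biotinylated H3K9 peptide (500 nM) and SAM (20 uM) started a 2 h room-temperature reaction. Monomethylated product was quantified by antibody-based AlphaScreen chemiluminescence.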
HP1b chromo inh = blocks HP1-beta chromodomain binding to methylated histone tails; AlphaScreen HP1-beta / biotin-H3K9me3 peptide binding; Potency, µM (top dose mostly 114 µM), without a hit: at the top dose activity change, negative = inhibition, most hits filed as inhibitors; hit rate 0.56% among 390,000; AID 540317; further: potency means the concentration at half of the fitted maximal effect; nearly all actives have a fitted effect of over 70% in size
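AlphaScreen: HP1-beta (50 nM) preformed 30 min with biotin-H3(1-18)K9me3 peptide (50 nM) in PBS pH 7.4, 0.01% Tween-20. Compound added for 30 min at RT, then streptavidin donor/nickel chelate acceptor beads (10 ug/mL) for 30 min.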
Six1-Eya2 blk = blocks human Six1 binding to Eya2. AlphaScreen GST-Six1/His-Eya2 binding, biochemical; hits give low values. hit rate 0.56% among 360,000. activity change, % (test concentration not listed). Q15475+O00167; in the data active means activity change below about -65%; inconclusive means mostly about -30% to -63%; further: on the % scale 0 is the no-effect control and ±100 the full control effect
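GST-Six1 + His-Eya2 (5X stock: 250/500 nM); Tris pH 8.0, 300 mM NaCl, 0.05% BSA, 0.02% Tween 20; GSH donor/Ni acceptor beads; 1 h 37 °C dark; AlphaScreen readout.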
JMJD2A Tudor inh = blocks the human JMJD2A Tudor domain | O75164 | AlphaScreen JMJD2A-Tudor / H3K4me3 peptide binding | Potency, µM (series often up to 114 µM), for inactives: at the top dose activity change, negative = inhibition, hits mostly inhibitors | hit rate 4.4% among 390,000; further: potency means the concentration at half of the fitted maximal effect; on the % scale 0 is the no-effect control and ±100 the full control effect; nearly all actives have a fitted effect of over 50% in size
BAZ2B block = blocks human BAZ2B. Q9UIF8. AID 504333. AlphaScreen BAZ2B-H3K14Ac peptide displacement. hit rate 4.4% among 360,000. Potency, µM (top dose mostly 114 µM), without a hit: top-dose activity change, negative = inhibition, most hits filed as inhibitors; further: potency means the concentration at half of the fitted maximal effect; on the % scale 0 is the no-effect control and ±100 the full control effect; nearly all actives have a fitted effect of over 60% in size
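BAZ2B (50 nM) with biotin-H3(5-23)K14Ac peptide (50 nM) in PBS pH 7.4, 0.01% Tween-20, preformed 30 min, then compound 30 min at room temperature; top concentration 110uM. AlphaScreen streptavidin donor/nickel chelate acceptor beads (10 ug/mL final), 20 min dark, signal read.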
CtBP-E1A inh = CtBP/E1A binding inhibition; activity change, % (no concentration beside the values); hit rate 0.49% among 340,000; AID 651724; AlphaScreen GST-E1A/His-CtBP binding, 1536-well; hits give low values; in the data active means activity change below about -65%; inconclusive means mostly about -30% to -63%; further: on the % scale 0 is the no-effect control and ±100 the full control effect
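In 5 uL wells, 23 nL compound meets equimolar GST-E1A and His-CtBP (5X stock 125 nM each) for 2 h, 37 °C. Beads (5X, 50 ug/mL) then 1 h, 37 °C, dark.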
* marks the source's active call; other numbers are inactive results; ? = inconclusive; · = not tested or not shown; ! = not active in a repeat; [ ] = another dose, or the depositor's remark. Unless noted, the call rests on the fitted dose curve; in most records, active means well fitted inhibition curve with a large enough effect; inconclusive means small, poorly fitted or top-dose-only effect; inactive means no such curve, though single readings can be large or run the other way.

SMILES	G9a inh	HP1b chromo inh	Six1-Eya2 blk	JMJD2A Tudor inh	BAZ2B block	CtBP-E1A inh
COc1cccc(N=Nc2c(C)[nH]n(-c3ccccc3)c2=O)c1	7.9µM*	?	?	?	6.3µM*	·
NC(=O)c1c(NC(=O)c2cccc(N3C(=O)CCC3=O)c2)sc2c1CCCCC2	8%	10%	-5	-14%	-16%	5
Cc1cc(C)nc(/N=C2/NC(=O)CS2)n1	20µM*	-14%	0	22µM*	?	6
Cc1cc(=O)n2cccc(O)c2n1	·	-9%	?	?	13µM*	·
Cc1ccc(S(=O)(=O)NC(=O)NCCCCNC(=O)NS(=O)(=O)c2ccc(C)cc2)cc1	7%	76%	4	-8%[11.4 µM]	7%	4
COc1cc(CN2CCCN(C)CC2)cc([N+](=O)[O-])c1O	·	?	7	0.89µM*	?	15
CCC(=O)Nc1ccccc1-c1nc2ccccc2n(C(C)C(=O)Nc2cccc(Cl)c2C)c1=O (stereo unspecified)	?	48%	·	-13%	?	·
Cc1ccc(C)c(N2CCN(C(=O)Cn3c(=O)[nH]c4ccsc4c3=O)CC2)c1	3%[12.7 µM]	1%	-1	-18%	-22%	-8
O=C(NCc1ccc(F)cc1)c1c2c(nc3ccccc13)CCN(Cc1ccccc1)C2	45µM*	28%	3	7%	8%	15
CCN(CC)c1ccc(/C=N/N(c2ccccc2)c2ccccc2)c(O)c1	?	?	?	8.9µM*	10µM*	19
O=C(CCn1c(=O)oc2ccccc21)Nc1ccc(N2CCOCC2)cc1	21%[59 µM]	0%	-2	-12%	4%	-3
COc1cc(S(=O)(=O)N(Cc2ccc(C)cc2)Cc2ccco2)ccc1-n1cnnn1	-3%	14%	-6	-16%	-13%	12
CCC1CCC(C(=O)NNC(=O)c2cc(-c3ccco3)[nH]n2)CC1 (stereo unspecified)	14µM*	19%	8	-19%	?	-10
CCCCSc1nc2c([nH]1)c(=S)n(C)c(=O)n2C	·	6%	2	-17%	·	-7
CC(C(=O)Nc1ccc2[nH]c(=O)[nH]c2c1)N1CCN(Cc2ccc3c(c2)OCO3)CC1 (stereo unspecified)	9%[12.7 µM]	38%	-24	-7%	8%	·
CCNC(=S)NNC(=S)NCc1ccccc1	10µM*	6%	3	1.3µM*	-27%	7
O=C1C=CC(=O)N1	2µM*	?	4	-35%	11%	3
O=C(COC(=O)c1cc(Br)ccc1O)NNC(=O)c1ccc(Cl)cc1	45µM*	29%	-2	-8%	6%	-1
CCc1nnc(NS(=O)(=O)c2ccc(NC(=S)NC(=O)/C=C/c3ccc(C(C)C)cc3)cc2)s1	18%[0.501 µM]	?	-5	56µM*	50µM*	-8
Cc1ccc(-n2cc(CN(C)Cc3nccn3C)c(-c3ccc(F)cc3)n2)cc1	·	?	-28	45µM*	20µM*	-16
C[C@]1(O)CC(=O)C=C[C@H]1Nc1ccccc1	·	36%	?	-18%	·	-28
CC(C)Cn1c(N)c(C(=O)COC(=O)c2cc(-c3ccccc3)nc3ccccc23)c(=O)n(C)c1=O	?	31%	0	-7%	-9%	·
C=Cc1ccc2c(c1)N(C)C(=C)S2	8.9µM*	-6%	4	?	-26%	1
Cc1[nH]c2ccccc2c1C(c1ccccn1)N1CCCC1 (stereo unspecified)	45µM*	29%	-1	-11%	-24%	5
COc1cccc(CNC(=O)c2ccc3c(c2)nc2n3CCOC2)c1OC	0%[59 µM]	15%[57 µM]	·	-18%	1%	·
SMILES	G9a inh	HP1b chromo inh	Six1-Eya2 blk	JMJD2A Tudor inh	BAZ2B block	CtBP-E1A inh
CCOc1ccc(N=C2C(=O)Nc3ccc(C)c(Br)c32)cc1	?	?	-2	?	35µM*	-5
Cc1ccc(-c2sc(C(=O)NN)c(C)c2C#N)cc1	30%[59 µM]	58%	3	13%	13%	9
COCC(C)n1c(SCC(=O)Nc2oc(C)c3c(C)n[nH]c(=O)c23)nc2ccccc2c1=O (stereo unspecified)	·	9%	3	-8%	-12%	-2
CN(C(=O)c1ccc(N2CCOCC2)c([N+](=O)[O-])c1)C1CCCCC1	19%	24%	-13	-9%	-8%	5
O=C(NCCc1ccccc1)c1nc2nc(-c3cccs3)cc(C(F)(F)F)n2n1	-44%[59 µM]	50%	?	?	50µM*	?
Cc1[nH]c2ccccc2c1C(c1ccccn1)N1CCC(C)CC1 (stereo unspecified)	?	34%	-3	-3%	-10%	-2
CCOc1ccc(N2C(=O)CC(N(CCc3ccc(OC)cc3)C(=O)/C=C/C(=O)O)C2=O)cc1 (stereo unspecified)	·	33%	6	6%	-9%	0
CCc1ccc2occ(CC(=O)Nc3c(C(=O)c4ccc(F)cc4)oc4ccccc34)c2c1	?	37%	·	-2%	-2%	·
Cc1nc(-c2cccc(NC(=O)c3ccc(Cl)c(S(=O)(=O)N4CCCC4)c3)c2)cs1	·	·	-6	·	·	-14
CCOC(=O)C1=C(C)NC2=C(C(=O)C(C(=O)OC)C(C)C2)C1c1ccc(OC)c(O)c1 (stereo unspecified)	17%[0.0925 µM]	18%	2	39%	5%	1
Cc1ccc(NC(=O)CN2CCC(Cc3ccccc3)CC2)cc1S(=O)(=O)N(C)C	8.9µM*	?	0	18µM*	40µM*	-2
COc1ccc(/C=C2\COc3ccccc3C2=O)c(OC)c1	16%	22%	-3	1%	-12%	-2
CC(=O)N1CCC(=NNC(=O)CSc2cc(C)c(Br)cc2C)CC1	-10%	40%	20	-6%	9%	12
COc1ccc(C(CCNCc2ccc(N(C)C)cc2)c2ccccc2)cc1 (stereo unspecified)	1%[2.33 µM]	40µM*	?	25µM*	11µM*	?
Cc1ccc(NCc2ccc(Cl)nc2)c(NCc2ccc(Cl)nc2)c1	35µM*	-1%	-7	-32%	35µM*	-1
COc1ccc(Cl)cc1NC(=O)CN1Cc2ccccc2C1=O	-12%[59 µM]	26%	·	-10%	-3%	·
O=c1[nH]cc(-c2ccc(Br)cc2)n1Cc1ccccc1	11µM*	-38%	-22	-28%	?	·
O=C(CN1CCCN(S(=O)(=O)c2ccc(F)cc2)CC1)Nc1c(Cl)cccc1Cl	-12%	5%	2	-6%	-1%	-16
ON1C(c2ccc(Cl)cc2Cl)N(O)[C@H]2CCCC[C@H]21 (stereo partly specified)	50µM*	27%	8	-10%	-3%	-3
COc1ccc(NC2CCCN(C(=O)CCOc3ccccc3)C2)cc1 (stereo unspecified)	·	-19%	-18	?	25µM*	-17
CC(C)(c1ccc(O)c([N+](=O)[O-])c1)c1ccc(O)c([N+](=O)[O-])c1	·	?	-7	56µM*	·	-2
